Data taken from the supplement of paper PMC6555819.

Experiments:
Assay in all cases: PBM binding z-score (relative to random genomic background probes); higher = stronger binding; sequences stand for … in GC…GCGATTGACAGCGTAGAATGAAGG
[1] = tested on: FXR:RXRa (NR concentration 270 nM, RXRa partner concentration 90 nM)
Method in brief: (§1)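 Each nuclear receptor dimer, without ligand, was incubated for 1 h on custom Agilent 4×180K protein-binding microarrays. Binding was detected with antibodies against each partner (one per run), and scanned fluorescence was regression-normalized. The binding z-scores are referenced to random human genomic background probes.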

[2] = tested on: LXRa:RXRa (NR concentration 270 nM, RXRa partner concentration 90 nM)
Method in brief: as §1

[3] = tested on: LXRa homodimer (NR concentration 270 nM)
Method in brief: as §1

[4] = tested on: LXRb:RXRa (NR concentration 270 nM, RXRa partner concentration 90 nM)
Method in brief: as §1

[5] = tested on: LXRb homodimer (NR concentration 270 nM)
Method in brief: as §1

[6] = tested on: PPARa:RXRa (NR concentration 270 nM, RXRa partner concentration 90 nM)
Method in brief: as §1

[7] = tested on: PPARg:RXRa (NR concentration 180 nM, RXRa partner concentration 90 nM)
Method in brief: as §1

[8] = tested on: PPARg:RXRa 270nM:90nM, anti-RXR (NR concentration 270 nM, RXRa partner concentration 90 nM)
Method in brief: as §1

[9] = tested on: PPARg:RXRa 30nM:10nM, anti-RXR (NR concentration 30 nM, RXRa partner concentration 10 nM)
Method in brief: as §1

[10] = tested on: PPARg:RXRa 90nM:30nM, anti-RXR (NR concentration 90 nM, RXRa partner concentration 30 nM)
Method in brief: as §1

Sequence | PBM binding z-score [1] | PBM binding z-score [2] | PBM binding z-score [3] | PBM binding z-score [4] | PBM binding z-score [5] | PBM binding z-score [6] | PBM binding z-score [7] | PBM binding z-score [8] | PBM binding z-score [9] | PBM binding z-score [10]
GCTCGGAAGACAAGGTCAGAGCTTTGTCCGTAGA | 1.01 | 1.26 | -0.528 | 0.906 | -1.34 | 1.97 | 0.0442 | 0.519 | -0.417 | 0.239
TAGCCTAGGTAATTGGGCCAGTATAGTACGCATC | -0.768 | -1.07 | -0.581 | -0.51 | -0.491 | 0.679 | 0.785 | 0.424 | -0.205 | -0.132
CCTACTGGGCCAAGGTCATTGAACAGTCAAAGCA | 3.08 | 3.2 | 0.814 | 3 | -0.34 | 4.19 | 4.25 | 4.55 | 1.68 | 3.73
CCTAGCAGGCCCATCTGGGTCACTCAAGGCTTGA | 0.338 | 0.486 | -0.426 | 0.484 | -1.16 | 1.7 | 0.158 | 0.743 | -0.909 | -0.217
CCGAGTTGGTTATGGGGCATTCAGGCAACGGTGA | 0.0617 | 0.0147 | -0.147 | 0.0515 | -0.451 | 0.287 | 0.0793 | 0.583 | -0.717 | 0.0357
TCTAGCAGGCCAGAGGGACACTCAAGAGGTACGG | -0.341 | -0.607 | -1.2 | -0.951 | -1.48 | -0.201 | 0.823 | 1.13 | 1.39 | 1.15
TAGCCTAGGTCATGGGCCAGTAAACCACGCGAAC | 4.54 | 3.68 | 0.175 | 2.43 | -0.182 | 4.46 | 3.46 | 3.97 | 1.13 | 2.88
TTACTAAGGTGAAGGTCGTTGATCCCTCTGTAGA | 3.06 | 2.12 | 0.0636 | 2.08 | -0.257 | 3.76 | 5.8 | 6.91 | 5.91 | 7.51
AGTTAAAGTTCATCTAGGTAACGTAAGATATGCT | 6.36 | 6.33 | 5.76 | 3.75 | 2.33 | 4.67 | 4.77 | 4.99 | 2 | 4.03
ATCTCTAGGTAAAGATAGTGCAGTGAATGCAAAT | 0.222 | 1.16 | 0.00124 | 0.147 | 0.236 | 0.141 | 0.354 | 0.233 | 0.0457 | 0.565
CCGACTGGGTCAGAAAGGTTACCATACCATCCGG | 1.8 | 1.62 | -0.0382 | 1.61 | -0.767 | 3.21 | 3.13 | 3.2 | 0.873 | 2.2
ACTAGCAGGCCAAGTTTAGGTCACTCAAACAAAG | 0.818 | 0.384 | 0.281 | 0.929 | -0.282 | 1.6 | 0.288 | 0.528 | -0.151 | 0.000314
TCTAGTTGGTCAAAGCTCACACACTCGAAATGCG | 0.576 | 0.551 | 0.233 | 0.661 | 0.421 | 1.58 | 2.21 | 4.31 | 3.89 | 4.23
CGTAGCAGGCCAATCTGGGTCACTCAAGGCTTGA | 0.309 | 0.88 | -0.711 | 0.262 | -0.737 | 2.6 | 2.21 | 2.03 | -0.188 | 1.08
CCTCGGAGGACAGAAGGCCAGAGCTGTCCGCTTT | -0.543 | -0.556 | -1.17 | -1.28 | -1.6 | -1.15 | -0.739 | -1.08 | -1.21 | -1.06
CAAACTAGGTCAGAGAGGTCAAAGTCCGTGCGTA | 6.28 | 6.16 | 6.8 | 5.36 | 1.48 | 6.07 | 8.4 | 7.06 | 4.96 | 7.01
TGTTGTAGATCAACAGGAGGTTAAGAAAGATCGA | 0.0129 | 0.966 | 0.018 | 0.701 | -0.0946 | 0.963 | -0.033 | 0.456 | 0.304 | 0.492
TCTAGTTTGTCACGGAGGTCACACACGACGGGTA | 3.46 | 3.54 | 2.3 | 3.26 | 1.43 | 3.88 | 2.25 | 3.52 | 3.81 | 3.66
TCGAATAGGTTACCAATGGGGCATTCAGCTTTCT | 0.65 | 2.61 | -0.377 | 2 | -0.392 | 1.87 | 0.255 | 1.75 | 2.94 | 2.43
CCTGCTACGTCATGGTCAGCTAATCTACAGTATG | -0.508 | -0.217 | -0.512 | -0.505 | -0.327 | -0.4 | 0.216 | -0.67 | -0.17 | -0.333
CCGTCTGGGGCATAAGGTTACCATAAGCCAGCCC | 0.562 | 2.1 | -0.402 | 0.847 | -1.32 | 1.78 | 1.29 | 2.07 | 0.233 | 1.54
ATCTCTAGGTAACAGTTCAGTGAATCCCGAGGAT | 0.279 | 0.179 | 0.588 | 0.193 | 0.937 | 2.24 | 3.39 | 4.74 | 3.06 | 4.55
TCTAGCAGGCCAGGGGGTCACTCAAGAGGTACGG | 3.31 | 3.16 | 0.394 | 5.14 | 4.6 | 4.64 | 2.95 | 4.66 | 3.29 | 4.43
GGAACGAGGGCATTAGAGTTGATAGCATGGCGAT | 0.899 | 2.35 | -0.104 | 0.257 | -0.699 | 1.22 | 0.982 | 0.676 | 0.105 | 0.129
CAAACTAGGTCACGAAGGGTCAAAGTCGAATGAC | 7.24 | 7.09 | 4.6 | 6.6 | 1.09 | 6.41 | 10.1 | 7.95 | 7.11 | 8.2

Sequence | PBM binding z-score [1] | PBM binding z-score [2] | PBM binding z-score [3] | PBM binding z-score [4] | PBM binding z-score [5] | PBM binding z-score [6] | PBM binding z-score [7] | PBM binding z-score [8] | PBM binding z-score [9] | PBM binding z-score [10]
ACTAGCAGGCCAAGTTTGGGTCCCTCAAACAAAG | -0.607 | -0.657 | -0.583 | -0.842 | -0.875 | -0.286 | -0.709 | -0.928 | -1.06 | -1.05
TCTTATAGATCAGCAGGTTAAGAAAGCTGGCCAA | 0.0686 | 0.24 | -0.273 | 0.335 | -0.379 | 0.481 | -0.154 | 1.43 | 2.63 | 2.09
ATACAAAGGTGATCGTGAGGTCGTTGATACTAAC | 2.64 | 2.6 | 0.941 | 1.91 | 0.00532 | 2.76 | 1.87 | 1.95 | 0.554 | 1.27
AGTCAAAGTTCATCTAGGTAAGGTAAGATATGCT | 6.12 | 6.16 | 5.26 | 4.05 | 1.73 | 5.02 | 6.22 | 6.34 | 3.3 | 5.66
GCAGACAAGTGAAACGCAGGTAACTCAGGGTGGC | -0.375 | -0.79 | -0.665 | -0.901 | -1.26 | -0.28 | 0.44 | -0.661 | -0.558 | -0.468
CCTAGCAGGCCAGGGTAACTCAAGCATTTCGCTT | -0.463 | -0.678 | -0.559 | -0.682 | -1.09 | 0.0169 | -0.112 | -0.182 | -1.01 | -0.605
TCATATAGGTAAAGATGAAAGTCGAACGATATGA | 0.255 | 0.326 | -0.224 | 0.183 | -0.264 | 0.972 | 1.38 | 2.08 | 3.79 | 3.02
CAGCCTAGGTAAGGGCCAGTATAGGAGGAACGTT | -0.618 | -0.931 | -0.62 | -1.05 | -1.17 | -0.738 | -0.026 | -0.51 | -0.469 | -0.635
CCTTACGGCTCAAGGTTATAGCACGGGTGGTACG | 0.272 | 0.347 | 0.117 | 0.126 | -0.259 | 0.445 | 0.607 | 0.552 | 0.388 | 0.076
TCATATTGGTAAATGCTAGGTGAAAGTCCGATCT | 0.86 | 0.817 | 0.679 | 0.796 | 0.681 | 0.861 | 0.033 | 1.9 | 3.55 | 2.76
AATACAGGGTCACTAGGCCATAGTAGGTACGAAT | 5.83 | 4.98 | 1.02 | 4 | 0.913 | 6.01 | 8.68 | 6.76 | 3.65 | 5.88
AGAACGAGGGCAAGGAGTTGATAGCACGGGTGGC | 0.193 | 0.0802 | -0.479 | -0.441 | -0.879 | 1.2 | 1.25 | 1.06 | -0.111 | 0.543
ACTATTAGTTGACACGAGGGCAACCGATAGGTTG | 1.1 | 1.04 | 0.219 | 0.64 | 0.129 | 1.21 | 1.06 | 0.472 | 0.354 | 0.356
GCGACTGGGGCATCAGGAGGTTACCATAACTTAA | 0.0636 | 0.325 | 0.0698 | 0.842 | -1.05 | 1.7 | 1.35 | 1.26 | 0.00065 | 0.599
TATACAGGGTCAAAGGCCAGAGGACGAATGTCGA | 7.18 | 6.58 | 2.34 | 4.72 | 2.59 | 5.98 | 8.38 | 7.61 | 5.3 | 7.21
TCATTTAGGTAAAAGGTGAAAGTCGGTGTGGTAA | 1.72 | 1.89 | 0.427 | 1.95 | 0.881 | 5.05 | 8.63 | 8.2 | 9.56 | 9.37
ATCGAAAGGTCGAGGTGGGTATAGAGAAAGGGAA | 4.46 | 3.55 | 0.722 | 3.12 | 0.942 | 4.74 | 2.59 | 3.11 | 1.17 | 1.97
CCGACTGGGGCAAGGTTATCATAACGCACAGCCA | 0.246 | 0.372 | -0.203 | 0.586 | -1.17 | 1.56 | 2.69 | 3.04 | 0.861 | 2.36
TCTCGGAGGACACGCAAGGTCAGAGCTCGACATC | 1.49 | 2.26 | 1.31 | 1.58 | -0.475 | 2.1 | 0.475 | 1.39 | 2.16 | 1.64
CCTGCTAGGTCATGGTCAGCAAATCTACAGTATG | 3.65 | 2.33 | 0.105 | 1.71 | -0.273 | 3.53 | 2.37 | 2.74 | 0.551 | 1.8
AGAATGAGGTTACCAAAGATCAGGGATACGCTTG | 1.93 | 5.68 | 0.0211 | 2.95 | 0.0562 | 3.28 | 2.84 | 2.6 | 1.03 | 1.77
CCTACTGTGCCATCAGGTCATTGATATCAACGTT | 2.23 | 2.1 | 2.57 | 2.75 | 1.14 | 2.82 | 2.29 | 3.15 | 1.39 | 2.7
TGAATGAGGTTAAAGACCAGGGAACGTGGCGTCG | 2.78 | 2.16 | -0.15 | 1.26 | 0.1 | 3.51 | 3.08 | 4.46 | 2.42 | 4.02
CCTAGTAGGCCAATCTGGGTCACTCAAGGCTTGA | 0.701 | 1.69 | -0.399 | 1.2 | -0.38 | 3.58 | 3.41 | 3.08 | 0.257 | 2.26
